# Where “and” joins values, the source holds several entries; their conditions need not be identical. Identical values can stand only once. Some compounds were tested as several samples or in several runs, with calls that do not always agree. Calls of active or inactive are those of the source.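 The calls were made as follows, unless noted: active = compounds that lower viability of the colon cancer cells in the luminescence readout, with no numeric limit stated; inactive = the rest.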
# Key:
# [1] = Wnt pathway potentiators raising nuclear beta-catenin – imaging, WNT3A-conditioned medium, mouse C2C12, NPC library, primary screen (AID 1117326; in the data active = nuclear beta-catenin stimulation mostly above about 4.2%, no sharp cut-off; inactive = mostly below about 10%); conditions: stronger effect = higher value
# [2] = stimulators of insulin release from INS-1E, primary screen, cell-based, 5 mM glucose, NPC library (AID 1117329;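 active = compound raises insulin release from rat beta cells at 5 mM glucose, no numeric limit stated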); conditions: rat INS-1E insulin secretion, at 10 µM, stronger effect = higher value
# [3] = growth inhibition of GSK3B-pretreated HCT116 cells – cell-based, CellTiter-Glo, 0.2 to 20 µM (AID 1117336;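 active = compounds lowering colon cancer cell viability after pretreatment blocking the GSK3B kinase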); conditions: HCT116 viability after GSK3B inhibitor, at 20 µM, stronger effect = higher value
# [4] = inhibition of endothelial tube formation, primary screen, imaging, VEGF stimulated, CD31 staining, tube area, NPC library (AID 1117340;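 active = compound that reduces growth-factor-driven endothelial tube area in a mixed cell culture, no cutoff stated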); conditions: VEGF-stimulated ADSC/ECFC co-culture, at 10 µM, stronger effect = higher value
# [5] = GLP1 release stimulators, primary, NCI-H716, NPC library (AID 1117341;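 active = compound raises GLP1 secretion from the human gut endocrine cells, with no numeric limit stated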); conditions: NCI-H716 cells, at 10 µM, stronger effect = higher value
# [6] = HCT116 colon cancer cell growth inhibition, primary screen, CellTiter-Glo luminescence, NPC library (AID 1117342;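 active = compounds that lower survival of HCT116 colon cancer cells in the luminescence readout, no numeric limit stated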); conditions: at 20 µM (top of the series)
# [7] = reduced SW480 viability measured with CellTiter-Glo, NPC library, primary (AID 1117343); conditions: CellTiter-Glo luminescence; at 20 µM (top of the series)
# [8] = NPC library primary testing for decreased DLD-1 cell viability via CellTiter-Glo (AID 1117346;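 active = compounds that lower survival of DLD-1 colon cancer cells in the luminescence readout, no cutoff given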); conditions: DLD-1 viability, CellTiter-Glo luminescence; at 20 µM (top of the series)
# [9] = biological target: 6-phosphogluconate dehydrogenase, decarboxylating (Homo sapiens) (UniProt P52209); assay: inhibition of human phosphogluconate dehydrogenase – biochemical, recombinant enzyme, NADPH absorbance, primary screen (AID 1159550;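 active = at least 20% inhibition of 6-phosphogluconate dehydrogenase activity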); conditions: recombinant 6PGD, NADPH absorbance 341 nm; at 10 µM; stronger effect = higher value
# Sequence of 6-phosphogluconate dehydrogenase, decarboxylating (Homo sapiens) (P52209 whole entry, looked up): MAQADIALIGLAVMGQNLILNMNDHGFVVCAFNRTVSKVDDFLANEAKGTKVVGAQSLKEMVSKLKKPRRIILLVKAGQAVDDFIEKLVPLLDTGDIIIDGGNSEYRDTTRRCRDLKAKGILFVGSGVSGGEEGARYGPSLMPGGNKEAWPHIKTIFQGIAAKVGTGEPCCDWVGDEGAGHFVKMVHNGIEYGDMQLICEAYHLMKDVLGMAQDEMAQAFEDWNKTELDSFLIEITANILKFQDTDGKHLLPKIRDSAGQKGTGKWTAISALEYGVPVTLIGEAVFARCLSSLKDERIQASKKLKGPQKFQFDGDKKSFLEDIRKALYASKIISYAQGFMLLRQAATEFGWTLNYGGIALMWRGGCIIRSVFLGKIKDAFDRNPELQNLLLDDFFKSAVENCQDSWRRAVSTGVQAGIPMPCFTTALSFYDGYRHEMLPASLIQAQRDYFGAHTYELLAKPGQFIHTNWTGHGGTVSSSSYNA
# [10] = modulation of C. elegans fzo-1 (AID 1259413; call rule not given here;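 also: fzo-1 mutant C. elegans worms in liquid wells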); conditions: C. elegans fzo-1 modulator screen, mean read-out; stronger effect = higher value
# [11] = EMT-state selective cytotoxicity in co-culture – imaging, PC-3E GFP, TEM4-18 mCherry, primary screen (AID 1345086;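 active = compounds killing one labelled cell type while sparing the other, by normalised counts and ratio limits, not self-fluorescent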;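 as to all read-outs here: cells exposed to compound for 72 h before imaging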;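 as to red/green cell ratio (normalised): normalised mesenchymal count divided by normalised epithelial count so high means epithelial killing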); conditions: PC-3E GFP / TEM4-18 mCherry co-culture, imaging cell counts, at 1 µM; for red/green cell ratio (normalised): actives lie on both sides, counts scaled to control wells, 1 = unselective
# [12] = MELAS cybrid and Rieske KO viability enhancers – cell-based, MELAS cybrids, Rieske KO mouse fibroblasts, CellTiter-Glo, primary screen (AID 1508586;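 active = mean z-score across replicates of 1.96 or higher in either the MELAS or the Rieske mutant cell line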;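 also: z relative to plate mean and SD of compound and empty wells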); conditions: low glucose
# [13] = biological target: NAD(+) hydrolase SARM1 (Homo sapiens) (UniProt Q6SZW1); assay: blocking NAD cleavage by SARM1 SAM-TIR – cell lysate, NAD-Glo luminescence (AID 1508614;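 active = compound whose remaining NAD level is above about 45 nM, limit read from the data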;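 also: higher remaining NAD means stronger inhibition of SARM1 NADase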); conditions: SAM-TIR HEK293T lysate NADase, at 1 µM, stronger effect = higher value
# Sequence of NAD(+) hydrolase SARM1 (Homo sapiens) (Q6SZW1 whole entry, looked up, the tested form may be a part): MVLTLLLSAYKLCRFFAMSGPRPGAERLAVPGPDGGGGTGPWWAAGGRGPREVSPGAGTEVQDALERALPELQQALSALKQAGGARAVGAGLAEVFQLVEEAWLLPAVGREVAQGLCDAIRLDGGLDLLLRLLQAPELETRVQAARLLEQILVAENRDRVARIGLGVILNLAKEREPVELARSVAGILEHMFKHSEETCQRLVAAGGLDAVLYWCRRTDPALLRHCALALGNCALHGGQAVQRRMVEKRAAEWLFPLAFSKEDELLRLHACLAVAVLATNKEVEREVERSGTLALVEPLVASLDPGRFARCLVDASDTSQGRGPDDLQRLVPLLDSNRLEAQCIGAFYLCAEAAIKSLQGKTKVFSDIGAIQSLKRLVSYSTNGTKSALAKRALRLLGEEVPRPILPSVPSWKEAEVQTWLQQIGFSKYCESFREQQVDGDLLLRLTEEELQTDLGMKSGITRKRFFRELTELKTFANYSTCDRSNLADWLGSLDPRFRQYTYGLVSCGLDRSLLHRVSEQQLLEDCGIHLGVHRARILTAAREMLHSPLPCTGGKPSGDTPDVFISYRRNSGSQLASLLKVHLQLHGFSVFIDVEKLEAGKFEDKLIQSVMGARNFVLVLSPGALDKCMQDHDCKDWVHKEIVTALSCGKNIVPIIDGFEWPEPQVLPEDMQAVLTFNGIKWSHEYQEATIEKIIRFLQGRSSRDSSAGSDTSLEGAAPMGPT
# [14] = biological target: Mitogen-activated protein kinase 7 (Homo sapiens) (UniProt Q13164); assay: Gal4-ERK5 driven luciferase induction – cell-based, HTS, primary screen (AID 1508626;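 active = luciferase signal above three times the same-plate solvent-only control wells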;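 also: luciferase driven by Gal4-ERK5 fusion binding five Gal4 sites before minimal TATA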); conditions: HeLa Gal4-ERK5 transactivation, 18 h, at 5 µM, stronger effect = higher value
# Sequence of Mitogen-activated protein kinase 7 (Homo sapiens) (Q13164 whole entry, looked up, the tested form may be a part): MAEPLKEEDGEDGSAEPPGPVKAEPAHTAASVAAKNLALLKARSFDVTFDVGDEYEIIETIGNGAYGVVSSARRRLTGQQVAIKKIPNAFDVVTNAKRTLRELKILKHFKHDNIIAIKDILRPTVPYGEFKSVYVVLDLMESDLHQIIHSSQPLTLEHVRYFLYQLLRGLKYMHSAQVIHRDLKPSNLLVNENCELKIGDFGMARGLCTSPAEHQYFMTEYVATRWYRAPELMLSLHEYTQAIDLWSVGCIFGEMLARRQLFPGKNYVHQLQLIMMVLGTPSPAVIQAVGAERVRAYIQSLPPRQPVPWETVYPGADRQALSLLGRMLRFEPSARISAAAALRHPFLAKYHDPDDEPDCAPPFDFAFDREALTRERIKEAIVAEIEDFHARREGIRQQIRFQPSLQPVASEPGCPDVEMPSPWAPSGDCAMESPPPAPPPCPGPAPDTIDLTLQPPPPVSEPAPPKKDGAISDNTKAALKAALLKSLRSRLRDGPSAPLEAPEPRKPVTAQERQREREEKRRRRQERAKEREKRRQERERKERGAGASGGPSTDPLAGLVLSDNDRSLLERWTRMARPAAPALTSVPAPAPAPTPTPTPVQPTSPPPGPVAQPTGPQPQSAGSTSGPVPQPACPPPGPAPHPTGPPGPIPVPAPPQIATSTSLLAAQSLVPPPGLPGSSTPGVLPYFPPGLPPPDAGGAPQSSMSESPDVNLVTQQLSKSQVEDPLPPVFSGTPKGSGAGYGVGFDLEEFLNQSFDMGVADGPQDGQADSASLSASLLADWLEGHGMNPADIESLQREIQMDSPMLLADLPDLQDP
# F380Y = assay: BK channel mutant inhibitors and activators – cell-based, U2OS BacMam, thallium flux, beta subunits, selectivity assay, profiling panel (AID 1259406;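 active = thallium flux through the channel raised or lowered by more than 3 SD from vehicle-only wells, actives on both sides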;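 also: initial slope of Thallos dye fluorescence rise after thallium is added; log ratio against the mean of 0.3% DMSO vehicle wells on the same plate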); conditions: U2OS BacMam BK variants, at 30 µM
# F380Y/beta1 = assay: as above; conditions: U2OS BacMam BK variants, at 30 µM
# F380Y/beta2Delta = assay: as above; conditions: U2OS BacMam BK variants, at 30 µM
# [15] = viability loss with induced miR-34 in A549 – imaging, A549 dox-inducible miR-34, nuclei and caspase counts, primary screen (AID 1347080;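 active = compounds whose cell count with miR-34 switched on is under 0.7 times the count with it off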); conditions: A549 miR-34 inducible, Hoechst nuclei count, 48 h
# [16] = measured here: epithelial PC-3E GFP cell survival
# [17] = measured here: mesenchymal TEM4-18 mCherry cell survival
# [18] = MELAS cybrid survival, CellTiter-Glo 48 h, stronger effect = higher value
# [19] = Rieske KO mouse fibroblast survival, CellTiter-Glo 72 h
structure (smiles),measurement,setting,value
NC(=O)NNc1ccccc1,nuclear beta-catenin stimulation,[1]; at 10 µM,3.2% (inactive)
same,nuclear beta-catenin stimulation,"[1]; stimulation, at 2 µM",0.7%
same,insulin secretion stimulation,[2],-1.9% (inactive)
same,viability decrease,[3],-9.75% (inactive)
same,tube area decrease,[4],16% (inactive)
same,GLP1 secretion stimulation,[5],1.4% (inactive)
same,inhibition of viability,[6],-3% (inactive)
same,viability decrease (inhibition),[7],30.5% (inactive)
same,viability decrease (inhibition),[8],7.45% (inactive)
CCCCCCCCCCCC[N+](C)(C)Cc1ccccc1,nuclear beta-catenin stimulation,[1]; at 10 µM,7.4% (inactive)
same,nuclear beta-catenin stimulation,"[1]; stimulation, at 2 µM",-1.2%
same,insulin secretion stimulation,[2],1.9% (inactive)
same,viability decrease,[3],99.3% (active)
same,tube area decrease,[4],108% (active)
same,GLP1 secretion stimulation,[5],-2.1% (inactive)
same,inhibition of viability,[6],99.6% (active)
same,viability decrease (inhibition),[7],78.1% (active)
same,viability decrease (inhibition),[8],101% (active)
Cc1coc2ccccc2c1=O,nuclear beta-catenin stimulation,[1]; at 10 µM,1.5% (inactive)
same,nuclear beta-catenin stimulation,"[1]; stimulation, at 2 µM",2.3%
same,insulin secretion stimulation,[2],-2.4% (inactive)
same,viability decrease,[3],2.8% (inactive)
same,tube area decrease,[4],13.7% (inactive)
same,GLP1 secretion stimulation,[5],3.1% (inactive)
same,inhibition of viability,[6],-12.2% (inactive)
same,viability decrease (inhibition),[7],24.7% (inactive)
same,viability decrease (inhibition),[8],-7.5% (inactive)
same,inhibition,[9],1.24% (inactive)
CCCCC[C@H](O)C=C[C@H]1[C@H](O)CC(=O)[C@H]1CC=CCCCC(=O)O,nuclear beta-catenin stimulation,[1]; at 10 µM,0.5% (inactive)
same,nuclear beta-catenin stimulation,"[1]; stimulation, at 2 µM",-0.7%
same,insulin secretion stimulation,[2],1.7% (inactive)
same,viability decrease,[3],-18.4% (inactive)
same,tube area decrease,[4],28.7% (inactive)
same,GLP1 secretion stimulation,[5],3.8% (inactive)
same,inhibition of viability,[6],-14.5% (inactive)
same,viability decrease (inhibition),[7],25.3% (inactive)
same,viability decrease (inhibition),[8],-48.6% (inactive)
NC12CC3CC(CC(C3)C1)C2,nuclear beta-catenin stimulation,[1]; at 10 µM,2.1% (inactive)
same,nuclear beta-catenin stimulation,"[1]; stimulation, at 2 µM",1.9%
same,insulin secretion stimulation,[2],2.4% (inactive)
same,viability decrease,[3],7.6% (inactive)
same,tube area decrease,[4],3.9% (inactive)
same,GLP1 secretion stimulation,[5],6.5% (inactive)
same,inhibition of viability,[6],30.7% (inactive)
same,viability decrease (inhibition),[7],56.6% (active)
same,viability decrease (inhibition),[8],14.6% (inactive)
same,inhibition,[9],-14.3% (inactive)
same,mean signal,[10],230 (inactive)
same,red/green cell ratio (normalised),[11],1.38 (inactive)
same,normalised cell number,[11]; [16],0.95
same,normalised cell number,[11]; [17],1.32
same,z-score,[12]; [18],-0.372 (inactive) and -0.42 (inactive) and -0.564 (inactive)
same,z-score,[12]; [19],-0.543 and 0.116 and -0.0986
same,remaining NAD,[13],10 nM (inactive)
same,luciferase signal,[14],44 AU (inactive)
same,log fold change Tl+ flux,F380Y,-0.0507 (inactive)
same,log fold change Tl+ flux,F380Y/beta1,0.00169 (inactive)
same,log fold change Tl+ flux,F380Y/beta2Delta,0.0403 (inactive)
N=C(N)c1ccc(OCCCCCOc2ccc(C(=N)N)cc2)cc1,nuclear beta-catenin stimulation,[1]; at 10 µM,-0.7% (inactive)
same,nuclear beta-catenin stimulation,"[1]; stimulation, at 2 µM",1.1%
same,insulin secretion stimulation,[2],2.3% (inactive)
same,viability decrease,[3],0.4% (inactive)
same,tube area decrease,[4],43.4% (active)
same,GLP1 secretion stimulation,[5],-3.5% (inactive)
same,inhibition of viability,[6],12.5% (inactive)
same,viability decrease (inhibition),[7],60.9% (active)
same,viability decrease (inhibition),[8],55.1% (active)
same,inhibition,[9],12.1% (inactive)
same,red/green cell ratio (normalised),[11],0.75 (inactive)
same,normalised cell number,[11]; [16],1.05
same,normalised cell number,[11]; [17],0.79
same,fold change,"[15]; stronger effect = lower value, cell number ratio, induced over uninduced",0.873 (inactive) and 0.95 (inactive) and 1.08 (inactive)
same,fold change,[15]; measured here: relative caspase fold change +Dox/-Dox,1.42 and 0.678 and 1.37
same,cell count,"[15]; measured here: total cells with miR-34 induction, stronger effect = lower value",4130 and 4260 and 6460
same,cell count,[15]; measured here: total cells without miR-34 induction,4730 and 4480 and 6000
same,z-score,[12]; [18],6.07 (active) and -3.61 (inactive) and 2.69 (active)
same,z-score,[12]; [19],6.42 and -2.57 and -1.21
same,remaining NAD,[13],10 nM (inactive)
